High-throughput results (PubChem BioAssay)
Sampled rows, rich in hits. Any-hit rate of the full collection: about 10%.
HP1b chromo inh = HTS for Inhibitors of HP1-beta Chromodomain Interactions with Methylated Histone Tails; 390,000 tested, 0.56% active; AlphaScreen HP1-beta / biotin-H3K9me3 peptide binding; AID 540317, 2011; Potency, µM (top dose mostly 114 µM), inactives show at the top dose activity change, negative = inhibition, actives largely listed as inhibitors; note: potency is the fitted concentration of half-maximal effect; nearly all actives have a fitted effect of over 70% in size
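Compound inhibition of the preformed complex between 50 nM HP1-beta and 50 nM biotinylated H3K9me3 peptide was read by AlphaScreen. Buffer was PBS pH 7.4 with 0.01% Tween-20. Incubations ran 30 min at room temperature, with 10 ug/mL donor/acceptor beads.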
BAZ2B inh = qHTS Assay for Inhibitors of BAZ2B. Bromodomain adjacent to zinc finger domain protein 2B (Homo sapiens), Q9UIF8. AlphaScreen BAZ2B-H3K14Ac peptide displacement. Potency, µM (titrated, usually from 114 µM), inactives show top-dose activity change, negative = inhibition, usual class: inhibitors. 360,000 tested, 4.4% active. AID 504333, 2011; note: potency is the fitted concentration of half-maximal effect; % is set by controls: 0 for no effect and ±100 for the full control effect; nearly all actives have a fitted effect of over 60% in size
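Complex of BAZ2B and biotin-H3K14Ac (50 nM apiece) forms over 30 min at RT, then faces library compounds up to 110 uM for another 30 min; AlphaScreen beads added, 20 min dark incubation, luminescence read.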
G9a inh = qHTS Assay for Inhibitors of Histone Lysine Methyltransferase G9a; AID 504332, 2011; G9a H3K9 monomethylation, AlphaScreen, 2 h; Potency, µM (highest dose often 102 µM), inactives show top-dose activity, negative = inhibition, most hits filed as inhibitors; 350,000 tested, 8.8% active; Histone-lysine N-methyltransferase EHMT2 (Homo sapiens), Q96KQ7; note: potency is the fitted concentration of half-maximal effect; % is set by controls: 0 for no effect and ±100 for the full control effect; nearly all actives have a fitted effect of over 75% in size
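Compounds were preincubated with 20 nM G9a for 15 min, after which biotinylated H3K9 peptide (500 nM) and SAM (20 uM) started a 2 h room-temperature reaction. Monomethylated product was quantified by antibody-based AlphaScreen chemiluminescence.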
CtBP-E1A inh = qHTS Assay for Inhibitors of the CtBP/E1A Interaction | CtBP / adenovirus E1A interaction (AlphaScreen) | AlphaScreen GST-E1A/His-CtBP binding, 1536-well; hits give low values | activity change, % (concentration not given with the values) | 340,000 tested, 0.49% active; in the data active = activity change below about -65%; inconclusive = mostly about -30% to -63%; note: % is set by controls: 0 for no effect and ±100 for the full control effect
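Protein mix (5X: 125 nM each GST-E1A, His-CtBP) was incubated with pinned compound 2 h at 37 deg C in dark, in 50 mM Tris pH 8.0 buffer with 300 mM NaCl. Glutathione donor and nickel acceptor beads followed; AlphaScreen signal read after 1 h.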
Six1-Eya2 inh = qHTS Assay for Inhibitors of the Six1/Eya2 Interaction; Homeobox protein SIX1 (Homo sapiens) + Protein phosphatase EYA2 (Homo sapiens), …; AlphaScreen GST-Six1/His-Eya2 binding, biochemical; hits give low values; activity change, % (test concentration not listed); 360,000 tested, 0.56% active; AID 651725, 2012; in the data active = activity change below about -65%; inconclusive = mostly about -30% to -63%; note: % is set by controls: 0 for no effect and ±100 for the full control effect
Target sequence (O00167 whole entry, looked up): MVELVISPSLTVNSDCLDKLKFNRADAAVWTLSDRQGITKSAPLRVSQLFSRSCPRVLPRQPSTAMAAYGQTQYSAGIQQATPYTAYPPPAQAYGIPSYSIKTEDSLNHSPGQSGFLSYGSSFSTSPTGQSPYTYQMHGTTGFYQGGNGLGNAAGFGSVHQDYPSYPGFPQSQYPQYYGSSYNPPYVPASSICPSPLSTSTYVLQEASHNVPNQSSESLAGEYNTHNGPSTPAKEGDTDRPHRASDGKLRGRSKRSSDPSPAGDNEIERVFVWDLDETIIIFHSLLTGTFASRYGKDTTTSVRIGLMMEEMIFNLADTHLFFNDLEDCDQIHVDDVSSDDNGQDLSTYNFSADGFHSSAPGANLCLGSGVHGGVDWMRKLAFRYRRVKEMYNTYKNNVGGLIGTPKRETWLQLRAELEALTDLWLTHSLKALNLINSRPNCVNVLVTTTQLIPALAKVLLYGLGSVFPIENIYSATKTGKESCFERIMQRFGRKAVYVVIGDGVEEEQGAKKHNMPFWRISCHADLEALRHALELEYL
Target sequence (Q15475 whole entry, looked up): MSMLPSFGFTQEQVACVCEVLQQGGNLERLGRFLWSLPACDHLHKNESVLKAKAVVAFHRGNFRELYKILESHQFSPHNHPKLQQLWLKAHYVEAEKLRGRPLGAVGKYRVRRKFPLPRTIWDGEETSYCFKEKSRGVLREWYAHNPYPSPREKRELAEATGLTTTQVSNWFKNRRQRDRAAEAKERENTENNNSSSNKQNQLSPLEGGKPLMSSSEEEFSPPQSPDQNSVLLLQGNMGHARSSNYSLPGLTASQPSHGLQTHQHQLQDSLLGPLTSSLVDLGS
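GST-Six1 + His-Eya2 (5X stock: 250/500 nM); Tris pH 8.0, 300 mM NaCl, 0.05% BSA, 0.02% Tween 20; GSH donor/Ni acceptor beads; 1 h 37 °C dark; AlphaScreen readout.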
JMJD2A Tudor inh = qHTS Assay for Inhibitors of JMJD2A-Tudor Domain; Lysine-specific demethylase 4A (Homo sapiens), O75164; AlphaScreen JMJD2A-Tudor / H3K4me3 peptide binding; Potency, µM (titrated, usually from 114 µM), without a hit: at the top dose activity change, negative = inhibition, usual class: inhibitors; 390,000 tested, 4.4% active; note: potency is the fitted concentration of half-maximal effect; % is set by controls: 0 for no effect and ±100 for the full control effect; nearly all actives have a fitted effect of over 50% in size
Numbers without * were called inactive; ? = inconclusive; nt = not tested or not shown; [ ] = remark or other dose. Unless noted, calls come from the whole dose curve; as a rule, active = well fitted inhibition curve with a large enough effect; inconclusive = small, poorly fitted or top-dose-only effect; inactive = no such curve, though single readings can be large or run the other way.

SMILES	HP1b chromo inh	BAZ2B inh	G9a inh	CtBP-E1A inh	Six1-Eya2 inh	JMJD2A Tudor inh
Cc1ccc(C)c(N=Cc2cc3c(cc2[N+](=O)[O-])OCO3)c1	45µM*	20µM*	?	-13	5	50µM*
O=C(OCC#CCSc1nnc(-c2cccc3ccccc23)o1)c1ccc(OC(F)F)cc1	nt	nt	nt	nt	nt	17%
COc1ccc(NC(=O)c2nc3ccccc3s2)cc1	76%	13%	8%	0	1	8%
CC(C)(C)S(=O)(=O)/C(C#N)=N/Nc1ccc(C#N)cc1	22%	71µM*	-34%	0	0	-23%
Nc1nc(-c2ccccc2)[nH]c(=O)c1N=O	8%	79µM*	?	nt	?	-22%
Cc1ccc(C(=O)OCC(=O)Nc2sccc2C(N)=O)cc1NC(=O)c1ccco1	26%	-34%	0.89µM*	-5	-3	-12%[57.1 µM]
Cc1ccc(-n2c(CCc3nc4ccccc4[nH]3)n[nH]c2=S)cc1	-2%	-6%	?	11	10	7.9µM*
O=C(Nc1ccccc1NC(=O)NC1CCCCC1)NC1CCCCC1	16%	12%	-1%[59 µM]	3	1	-8%
Cc1ccc(CNc2nc3ccc(C)cc3n3cnnc23)cc1	10%	-3%	50µM*	0	1	-36%
O=Cc1ccc(OC(=O)c2cccnc2)cc1	45%	-4%	17%[59 µM]	-10	-65*	-7%
O=C(O)c1cccc(CN2C(=O)S/C(=C/c3ccccc3[N+](=O)[O-])C2=O)c1	-1%	-25%	?	-20	-10	-25%
O=C(CN1CCCCC1)Nc1ccc(F)c(Cl)c1	21%	2%	14%	0	1	5%
O=C(N/N=C/C(Cl)=C/c1ccc([N+](=O)[O-])cc1)C(=O)Nc1ccccc1C(=O)O	-21%	?	35µM*	-92*	-25	?
COc1cc(/C=C/C(=O)O)ccc1O	28%	nt	-39%[2.33 µM]	-24	8	-9%
CN(C)CCN(C(=O)c1ccc2c(c1)OCCO2)c1nc2ccc(Cl)cc2s1	-15%	nt	?	-1	-9	?
CCOC(=O)C1C(c2cc(OC)c(O)c(OC)c2)NC(=S)NC1(O)C(F)(F)F (configuration not stated)	40%	-6%	-16%[59 µM]	0	0	-1%
Cc1cc(=O)n2[nH]c(SCc3ccccc3)nc2n1	26%	2%	13%	2	0	19%
O=C1CC(N2CCN(c3ccccc3Cl)CC2)C(=O)N1c1ccc(F)cc1 (configuration not stated)	16%	-3%	50µM*	6	3	-12%
Cc1ccc(NS(=O)(=O)c2cc3c(cc2C)OCC(=O)N3)cc1C	nt	nt	nt	nt	nt	-26%
COC(=O)c1[nH]c2ccccc2c1NC(=O)c1ccccc1F	22%	-11%	5%	nt	-7	1%
CC(C)c1ccc(S(=O)(=O)N2CCC(N3CCN(Cc4ccccc4)C(=O)C3=O)CC2)cc1	-7%	4%	2%[59 µM]	nt	nt	-26%
Cc1nn(CCc2n[nH]c(=S)n2-c2ccc(F)c(Cl)c2)c(C)c1[N+](=O)[O-]	9%	-6%	?	-1	1	-23%
COc1ccc(OC)c(NC(=O)c2c(NCc3cccs3)sc3c2CCCCC3)c1	-1%	22µM*	11µM*	nt	nt	?
COc1ccc(C)cc1NC(=O)CN1CCN(S(=O)(=O)c2ccc(Cl)cc2)CC1	16%	9%	14µM*	0	-2	-6%
CC[C@@H](C)[C@@H](CO[C@@H](Cc1ccccc1)C(=O)N[C@@H](CCS(C)(=O)=O)C(=O)OC(C)C)NC[C@@H](N)CS	nt	nt	22µM*	nt	nt	nt
SMILES	HP1b chromo inh	BAZ2B inh	G9a inh	CtBP-E1A inh	Six1-Eya2 inh	JMJD2A Tudor inh
CC(C)c1nnc(NC(=O)c2cnccn2)s1	9%	40µM*	?	-23	-17	1.1µM*
Cc1ccnc(NS(=O)(=O)c2ccc(NC(=O)c3cc(-c4ccccc4)nc4ccccc34)cc2)n1	3%	-21%	?	-5	1	-19%
Cc1nnc2sc(SCC(=O)Nc3cccc(Cl)c3)nn2c1=O	57%	40µM*	6%	-93*	?	?
CCCCn1nnnc1C1(C)CCC(=O)N1CCCN1CCOCC1 (configuration not stated)	nt	nt	nt	10	0	nt
Cc1ccc(S(=O)(=O)Nc2ccccc2NS(=O)(=O)c2ccc(C)cc2)cc1	nt	nt	nt	2	0	nt
CCN1C(C(=O)c2ccccc2)=C(OC(=O)COc2ccccc2)c2ccccc2S1(=O)=O	2%	?	13µM*	nt	nt	35µM*
O=C(O)c1ccc(N/N=C/c2ccc(OC(=O)c3cccc(Cl)c3)cc2)cc1	?	50µM*	2%[12.7 µM]	1	-8	-19%[11.4 µM]
Cc1ccc(O)c(N=CC2=C(O)c3ccccc3C2=O)c1	-33%	40µM*	32µM*	?	?	?
CN(C)CCOC1c2ccccc2CCc2ccc3ccccc3c21 (configuration not stated)	?	nt	nt	-14	-17	32µM*
Oc1cc(NCc2cccnc2)ccc1-c1nc2ccccc2o1	39%	-2%	26%[12.7 µM]	-13	-1	-1%
C#CCOCCOCCOCCNc1nc(N2CCN(C(=O)C(Cc3cc4ccccc4[nH]3)n3cc(C(N)C(C)CC)nn3)CC2)nc(N2CCN(C(=O)C(Cc3cc4ccccc4[nH]3)n3cc(C(N)C(C)CC)nn3)CC2)n1 (configuration not stated)	?	28µM*	-103%[59 µM]	-27	-28	28µM*
COc1ccc(Cl)cc1NC(=O)CCc1c(C)nc2c(c1C)c(=O)n(C)c(=O)n2C	34%	-23%	-5%[59 µM]	nt	nt	-3%
CCOC(=O)c1ccc(NC(=O)CSc2nnc(CCc3ccc(C)o3)n2-c2ccccc2)cc1	12%	-29%	45µM*	-7	-12	-17%
O=S(=O)(c1ccccc1)c1nc(-c2ccco2)oc1N1CCCCCC1	8.9µM*	40µM*	?	-8	-14	-31%[11.4 µM]
O=C1CC(c2ccccc2)Oc2cc(O)ccc21 (configuration not stated)	-17%	-4%	8%	9	8	-18%
O=C(NC(=S)NC1CCCc2ccccc21)c1ccco1 (configuration not stated)	34%	-31%	-35%	-7	-15	-6%
Cc1ccc(C(=O)N(Cc2ccc(N(C)C)cc2)CC2CCCO2)cc1 (configuration not stated)	-23%	35µM*	13µM*	nt	nt	?
CCOC(=O)/C(C#N)=C/c1c(N2CCN(CC)CC2)nc2c(C)cccn2c1=O	24%	-3%	?	9	-10	-16%
